The list is not random: actives were taken first. Their share in the collection is about 3.2%.
DYRK1A inh: blocks rat Dyrk1A kinase activity | Q63470 | ADP-Glo luminescence, NFATc1 peptide | inhibition, % at 12.5 µM | 310,000 tested, 0.43% active | AID 504441; in the data active means inhibition above about 50%;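 further: plate controls were vehicle with enzyme for no effect and no enzyme for full effect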
esBAF inh: blocks esBAF chromatin remodeling in mouse ES cells; Bmi1-luciferase knock-in reporter, 24 h; 100% = twice the neutral-well signal; reporter increase, % at 12.5 µM; 350,000 tested, 2% active; AID 602393; in the data active means activation above about 40%;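 further: 0% = median of the plate's neutral control wells and 100% = double that signal; a rise in the Bmi1 reporter signal indicates esBAF inhibition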
CDK5 inh: inhibitors of human CDK5/p35 kinase | Recombinant CDK5/p35, ADP-Glo luminescence, 60 min | inhibition, % at 10 µM | 330,000 tested, 0.01% active;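 active means highest replicate inhibition of at least 50% and at least 75% of replicates reaching 50%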;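 further: plate controls were DMSO neutral control for no effect and GW8510 at 10 µM for full effect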
SMARCA2 activ: activators of SMARCA2 function. MG213 cells, MMTV-luciferase reporter, dexamethasone, overnight. activation, % at 9.1 µM. 370,000 tested, 1% active; in the data active means activation above about 7.8%;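 further: 0% = vehicle wells and 100% = reference activator wells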
Rtt109 HAT inh: blocks Candida albicans Rtt109/Vps75 acetyltransferase activity; Q5AAJ8; purified Rtt109/Vps75, ThioGlo CoA-SH fluorescence, 4 h; inhibition, % at 34.9 µM; 330,000 tested, 0.16% active; AID 540336;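 active means inhibition of at least 50% in every replicate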
Target sequence (Q5AAJ8 whole entry, looked up): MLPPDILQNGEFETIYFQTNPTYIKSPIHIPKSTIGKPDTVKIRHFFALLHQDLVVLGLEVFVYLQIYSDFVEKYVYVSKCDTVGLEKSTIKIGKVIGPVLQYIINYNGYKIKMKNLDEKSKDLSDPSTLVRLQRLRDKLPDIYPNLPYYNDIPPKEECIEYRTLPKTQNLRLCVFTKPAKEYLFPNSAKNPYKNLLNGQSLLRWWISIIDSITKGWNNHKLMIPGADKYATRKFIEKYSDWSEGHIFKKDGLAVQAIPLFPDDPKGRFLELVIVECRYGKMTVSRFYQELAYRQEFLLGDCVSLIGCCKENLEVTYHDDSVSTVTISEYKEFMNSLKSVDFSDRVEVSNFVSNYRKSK
dFosB act: mouse delta FosB homodimer activation. purified delta FosB, TAMRA-CDK5 oligo fluorescence polarization; percent of positive-control signal above neutral wells. activation, % at 25 µM. 340,000 tested, 0.99% active. AID 493131;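 active means mean activation above about 17%, with every replicate also reaching it, limit read from the data, passing the limit was not always enough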
* = called active by the depositor; . = not tested or not shown.

SMILES	DYRK1A inh	esBAF inh	CDK5 inh	SMARCA2 activ	Rtt109 HAT inh	dFosB act
C[C@@H](NC(=O)C[C@@H]1C=C[C@H](NC(=O)C2CCOCC2)[C@@H](CO)O1)c1ccccc1	.	-5.7	.	.	.	.
O=C(Nc1ccc2oc(-c3ccc(Cl)c(Cl)c3)nc2c1)c1ncn[nH]1	-3.1	52.0*	-1.2	0.4	-6.2	2.9
CO[C@H]1CN(C)C(=O)c2ccc(NC(=O)C3CCCCC3)cc2OC[C@@H](C)N(Cc2nccs2)C[C@@H]1C	.	-15.7	.	.	.	.
COc1ccc(S(=O)(=O)Nc2ccc3c(c2)[C@@H]2C[C@@H](CC(=O)O)O[C@@H](CO)[C@@H]2O3)cc1	.	-2.4	.	.	.	.
O=c1cc(CN2CCN(C/C=C/c3ccccc3)CC2)c2cc(O)c(-c3ccccc3)cc2o1	0.3	.	-0.1	2.8	-7.6	65.5*
COc1ccc(CNC(=O)Cn2cccc2C(=O)c2ccccc2C)cc1	2.9	47.2*	1.7	2.8	2.1	-5.2
COCC1CCN(C(=O)c2cc(COc3cc(C)c(Cl)c(C)c3)on2)C1 (stereo unspecified)	-2.7	64.4*	-0.7	2.9	8.3	-11.7
Cc1ccc(-c2cn3cccnc3n2)cc1	.	35.7	1.0	3.8	-55.9	1.0
Cc1c(O)ccc(C(=O)COc2ccc(F)cc2)c1O	1.7	79.7*	-0.5	1.6	-1.5	5.7
COC(=O)C[C@@H]1C=C[C@@H](NC(=O)c2ccccc2)[C@@H](CO)O1	.	-0.7	.	.	.	.
CC(=NNC(=O)c1cccs1)c1ccc2c(c1)OCCO2	.	47.3*	1.2	5.0	2.1	1.5
O=C(CN1CCOCC1)N/N=C/c1cc2ccccc2nc1Cl	6.0	.	-0.1	1.5	1.2	-18.8
C[C@@H]1CN([C@H](C)CO)S(=O)(=O)c2ccc(Br)cc2O[C@@H]1CN(C)Cc1cccnc1	.	0.2	.	.	.	.
CCCN1[C@@H]2c3ccc(-c4cccnc4)c(=O)n3C[C@@H]2[C@@H](CO)[C@@H]1C(=O)NCCN1CCCC1	.	1.9	.	.	.	.
O=C(Nc1nnc(C2CC2)s1)c1cccs1	.	.	-0.4	4.5	-6.2	-2.3
Cc1ccc(C(=O)Nc2cccc(C(=O)NC3CCCC3)c2)cc1	-3.2	49.8*	0.7	0.7	-9.6	-5.6
c1cc2c3c(cccc3c1)NC1(CCCC1)N2	.	-3.7	-1.7	6.4	6.0	62.7*
CN(C)CC(=O)Nc1ccc2c(c1)[C@@H]1C[C@H](CC(=O)N3CCOCC3)O[C@H](CO)[C@@H]1O2	.	-2.5	.	.	.	.
[O-]/[N+](=N\Nc1ccc(Cl)cc1)c1ccccc1	.	52.0*	0.8	1.8	16.8	-4.1
Cc1c(C(=O)Nc2ccc(F)cc2)nnn1-c1cccc(C(F)(F)F)c1	3.8	-3.0	1.2	-6.4	-9.4	2.3
Cc1ccc(NC(=O)CC2CCCC2)c(Br)c1	-4.1	50.0*	-1.4	0.1	2.5	-1.1
CN1c2ccc(Br)cc2[C@@H]2[C@@H](CCN2C(=O)C2CCOCC2)[C@H]1CO	.	-0.4	.	.	.	.
O=c1c2ccccc2nnn1CSc1nnc2ccccn12	0.9	46.9*	-1.0	3.5	0.2	-3.6
CC(C)Cc1nnc(NC(=O)Nc2ccccc2)s1	.	53.3*	0.3	-0.7	2.8	-8.6
Cc1cc(C)n(-c2nc3ccccc3c(=O)n2OCC(=O)OCc2ccccc2)n1	-0.2	48.4*	0.2	0.8	5.8	1.5
SMILES	DYRK1A inh	esBAF inh	CDK5 inh	SMARCA2 activ	Rtt109 HAT inh	dFosB act
c1csc(-c2nnsc2-c2nc3ccccc3[nH]2)c1	15.0	40.4*	-0.2	5.7	-1.6	-0.3
O=C(Cn1cc(COc2cc(F)cc(F)c2)nn1)c1ccc(O)cc1	5.0	0.9	-2.7	-5.0	2.5	-2.8
CC(c1nc2ccccc2[nH]1)n1c(=O)c(-c2cccs2)nc2ccccc21 (stereo unspecified)	.	.	.	-7.6	.	.
O=[N+]([O-])c1ccc(Sc2n[nH]c(-c3ccccc3)n2)nc1	-0.4	51.1*	-0.8	-2.2	-8.0	4.0
CCCCc1nc2cc(C(=O)N3CCCCC3C(=O)OC)ccc2o1 (stereo unspecified)	.	64.4*	.	2.5	-3.2	-1.3
C[C@@H]1CN([C@@H](C)CO)C(=O)c2cc(NC(=O)NC3CCCCC3)ccc2O[C@@H](C)CCCCO[C@H]1CN(C)C	.	2.1	.	.	.	.
COc1ccc(N/C=C\C(=O)c2ccc(C)cc2)cc1OC	4.0	51.7*	1.8	6.0	-5.3	-2.8

Source: PubChem (several laboratories)
